{"source": "PubChem BioAssay (NCATS)", "note": "Results filed as inconclusive are left out. Where a call stands in place of a potency, no number is given. Active and inactive are the calls of the source. Calls follow the shape of the dose curve; as a rule, active = well fitted inhibition curve with a large enough effect; inconclusive = small, poorly fitted or top-dose-only effect; inactive = flat fitted curve, though single readings scatter. Potency is read from the fitted curve at half-maximal effect.", "data": [{"system": "CP217", "experiment": "qHTS profiling for inhibitors of Plasmodium falciparum proliferation (AID 504749); also: nearly all actives have a fitted effect of over 60% in size", "conditions": "P. falciparum in erythrocytes, SYBR Green DNA, 72 h; series mostly up to 28.7 µM", "in_short": "(§1)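 P. falciparum-infected erythrocytes (0.3% parasitemia, 2.5% hematocrit) incubated with compound 72 h at 37 C, 5% CO2. Parasite DNA detected by SYBR Green after lysis, overnight at room temperature; normalised to 0.29 uM artemisinin and DMSO.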", "values": [{"smiles": "CCCCc1ccc(C(=O)O)nc1", "Potency": "inactive"}, {"smiles": "O=[N+]([O-])c1ccc([As](=O)(O)O)cc1", "Potency": "7.94 µM (active)"}, {"smiles": "Cc1ccc(Cl)c(O)c1", "Potency": "inactive"}, {"smiles": "CC(C)NC(C)Cc1ccc(I)cc1", "note": "(stereo not drawn)", "Potency": "inactive"}, {"smiles": "CCCN1CCC[C@H](c2cccc(O)c2)C1", "Potency": "inactive"}, {"smiles": "CN(C)[C@@H]1C(=O)C(C(N)=O)=C(O)[C@@]2(O)C(=O)C3=C(O)c4c(O)cccc4[C@@](C)(O)[C@H]3[C@H](O)[C@@H]12", "Potency": "inactive"}, {"smiles": "COC(=O)[C@@H](N)CCCN=C(N)N[N+](=O)[O-]", "Potency": "inactive"}, {"smiles": "CC[N+]1(CCOC(=O)C(O)(c2ccccc2)c2ccccc2)CCCCC1", "Potency": "inactive"}, {"smiles": "CC(=O)[O][Hg][c]1ccccc1", "Potency": "7.08 µM (active)"}, {"smiles": "Cc1cc(O)ccc1Cl", "Potency": "inactive"}, {"smiles": "CCCCCCCCCC(CC)c1ccc(S(=O)(=O)O)cc1", "note": "(stereo not drawn)", "Potency": "inactive"}, {"smiles": "O=C(O)COc1ccccc1", "Potency": "inactive"}, {"smiles": "c1ccc(C2(c3ccccc3)CC2C2=NCCN2)cc1", "note": "(stereo not drawn)", "Potency": "inactive"}, {"smiles": "O=C(O)C(Cl)Cl", "Potency": "inactive"}, {"smiles": "C#CC1(O)CCC2C3CCC4=CC(=O)CCC4(C)C3CCC21C", "note": "(stereo not drawn)", "Potency": "inactive"}, {"smiles": "C[C@]12CCC(=O)C(O)=C1CC[C@@H]1[C@H]3CCC(=O)[C@@]3(C)CC[C@@H]12", "Potency": "inactive"}, {"smiles": "CN1C2CCC1CC(OC(=O)c1cc(Cl)cc(Cl)c1)C2", "note": "(stereo not drawn)", "Potency": "inactive"}, {"smiles": "NC(=O)CN1CC(O)CC1=O", "note": "(stereo not drawn)", "Potency": "inactive"}, {"smiles": "C=CCN1CC[C@]23CCCCC2[C@H]1Cc1ccc(O)cc13", "note": "(stereo partly drawn)", "Potency": "inactive"}, {"smiles": "C1CCC(NC2CCCCC2)CC1", "Potency": "inactive"}]}, {"system": "CP237", "experiment": "qHTS profiling for inhibitors of Plasmodium falciparum proliferation (AID 504749)", "conditions": "P. falciparum in erythrocytes, SYBR Green DNA, 72 h; series mostly up to 28.7 µM", "in_short": "as §1", "values": [{"smiles": "CCCCc1ccc(C(=O)O)nc1", "Potency": "inactive"}, {"smiles": "O=[N+]([O-])c1ccc([As](=O)(O)O)cc1", "Potency": "7.94 µM (active)"}, {"smiles": "Cc1ccc(Cl)c(O)c1", "Potency": "inactive"}, {"smiles": "COC(C)(C)CCCC(C)C/C=C/C(C)=C/C(=O)OC(C)C", "note": "(stereo not drawn)", "Potency": "12.6 µM (active)"}, {"smiles": "CC(=O)OCC1=C(C(=O)O)N2C(=O)[C@@H](N)[C@@H]2SC1", "Potency": "inactive"}, {"smiles": "CCCCCCCCCCCCCCCC[N+](C)(C)C", "Potency": "7.08 µM (active)"}, {"smiles": "COC(=O)[C@@H](N)CCCN=C(N)N[N+](=O)[O-]", "Potency": "inactive"}, {"smiles": "CC[N+]1(CCOC(=O)C(O)(c2ccccc2)c2ccccc2)CCCCC1", "Potency": "inactive"}, {"smiles": "CC(=O)[O][Hg][c]1ccccc1", "Potency": "4.47 µM (active)"}, {"smiles": "Cc1cc(O)ccc1Cl", "Potency": "inactive"}, {"smiles": "CCCCCCCCCC(CC)c1ccc(S(=O)(=O)O)cc1", "note": "(stereo not drawn)", "Potency": "inactive"}, {"smiles": "O=C(O)COc1ccccc1", "Potency": "inactive"}, {"smiles": "c1ccc(C2(c3ccccc3)CC2C2=NCCN2)cc1", "note": "(stereo not drawn)", "Potency": "inactive"}, {"smiles": "O=C(O)C(Cl)Cl", "Potency": "inactive"}, {"smiles": "C#CC1(O)CCC2C3CCC4=CC(=O)CCC4(C)C3CCC21C", "note": "(stereo not drawn)", "Potency": "inactive"}, {"smiles": "C[C@]12CCC(=O)C(O)=C1CC[C@@H]1[C@H]3CCC(=O)[C@@]3(C)CC[C@@H]12", "Potency": "inactive"}, {"smiles": "CN1C2CCC1CC(OC(=O)c1cc(Cl)cc(Cl)c1)C2", "note": "(stereo not drawn)", "Potency": "inactive"}, {"smiles": "NC(=O)CN1CC(O)CC1=O", "note": "(stereo not drawn)", "Potency": "inactive"}, {"smiles": "C1CCC(NC2CCCCC2)CC1", "Potency": "inactive"}]}, {"system": "CP238", "experiment": "qHTS profiling for inhibitors of Plasmodium falciparum proliferation (AID 504749)", "conditions": "P. falciparum in erythrocytes, SYBR Green DNA, 72 h; series mostly up to 28.7 µM", "in_short": "as §1", "values": [{"smiles": "CCCCc1ccc(C(=O)O)nc1", "Potency": "inactive"}, {"smiles": "O=[N+]([O-])c1ccc([As](=O)(O)O)cc1", "Potency": "11.2 µM (active)"}, {"smiles": "NC1=NC(=O)N2CC12", "note": "(stereo not drawn)", "Potency": "inactive"}, {"smiles": "Cc1ccc(Cl)c(O)c1", "Potency": "inactive"}, {"smiles": "COC(C)(C)CCCC(C)C/C=C/C(C)=C/C(=O)OC(C)C", "note": "(stereo not drawn)", "Potency": "inactive"}, {"smiles": "CC(C)NC(C)Cc1ccc(I)cc1", "note": "(stereo not drawn)", "Potency": "inactive"}, {"smiles": "CCCN1CCC[C@H](c2cccc(O)c2)C1", "Potency": "inactive"}, {"smiles": "CN(C)[C@@H]1C(=O)C(C(N)=O)=C(O)[C@@]2(O)C(=O)C3=C(O)c4c(O)cccc4[C@@](C)(O)[C@H]3[C@H](O)[C@@H]12", "Potency": "inactive"}, {"smiles": "CN[C@@H]1C[C@@H](c2ccc(Cl)c(Cl)c2)c2ccccc21", "Potency": "inactive"}, {"smiles": "COC(=O)[C@@H](N)CCCN=C(N)N[N+](=O)[O-]", "Potency": "inactive"}, {"smiles": "CC(=O)[O][Hg][c]1ccccc1", "Potency": "5.62 µM (active)"}, {"smiles": "Cc1cc(O)ccc1Cl", "Potency": "inactive"}, {"smiles": "CCCCCCCCCC(CC)c1ccc(S(=O)(=O)O)cc1", "note": "(stereo not drawn)", "Potency": "inactive"}, {"smiles": "O=C(O)COc1ccccc1", "Potency": "inactive"}, {"smiles": "c1ccc(C2(c3ccccc3)CC2C2=NCCN2)cc1", "note": "(stereo not drawn)", "Potency": "inactive"}, {"smiles": "O=C(O)C(Cl)Cl", "Potency": "inactive"}, {"smiles": "C#CC1(O)CCC2C3CCC4=CC(=O)CCC4(C)C3CCC21C", "note": "(stereo not drawn)", "Potency": "inactive"}, {"smiles": "C[C@]12CCC(=O)C(O)=C1CC[C@@H]1[C@H]3CCC(=O)[C@@]3(C)CC[C@@H]12", "Potency": "inactive"}, {"smiles": "CN1C2CCC1CC(OC(=O)c1cc(Cl)cc(Cl)c1)C2", "note": "(stereo not drawn)", "Potency": "inactive"}, {"smiles": "NC(=O)CN1CC(O)CC1=O", "note": "(stereo not drawn)", "Potency": "inactive"}, {"smiles": "C=CCN1CC[C@]23CCCCC2[C@H]1Cc1ccc(O)cc13", "note": "(stereo partly drawn)", "Potency": "inactive"}, {"smiles": "C1CCC(NC2CCCCC2)CC1", "Potency": "inactive"}]}, {"system": "CP247", "experiment": "qHTS profiling for inhibitors of Plasmodium falciparum proliferation (AID 504749)", "conditions": "P. falciparum in erythrocytes, SYBR Green DNA, 72 h; series mostly up to 28.7 µM", "in_short": "as §1", "values": [{"smiles": "CCCCc1ccc(C(=O)O)nc1", "Potency": "inactive"}, {"smiles": "Cc1ccc(Cl)c(O)c1", "Potency": "inactive"}, {"smiles": "CC(C)NC(C)Cc1ccc(I)cc1", "note": "(stereo not drawn)", "Potency": "inactive"}, {"smiles": "CN(C)[C@@H]1C(=O)C(C(N)=O)=C(O)[C@@]2(O)C(=O)C3=C(O)c4c(O)cccc4[C@@](C)(O)[C@H]3[C@H](O)[C@@H]12", "Potency": "inactive"}, {"smiles": "COC(=O)[C@@H](N)CCCN=C(N)N[N+](=O)[O-]", "Potency": "inactive"}, {"smiles": "CC(=O)[O][Hg][c]1ccccc1", "Potency": "5.62 µM (active)"}, {"smiles": "Cc1cc(O)ccc1Cl", "Potency": "inactive"}, {"smiles": "CCCCCCCCCC(CC)c1ccc(S(=O)(=O)O)cc1", "note": "(stereo not drawn)", "Potency": "inactive"}, {"smiles": "O=C(O)COc1ccccc1", "Potency": "inactive"}, {"smiles": "c1ccc(C2(c3ccccc3)CC2C2=NCCN2)cc1", "note": "(stereo not drawn)", "Potency": "inactive"}, {"smiles": "O=C(O)C(Cl)Cl", "Potency": "inactive"}, {"smiles": "C#CC1(O)CCC2C3CCC4=CC(=O)CCC4(C)C3CCC21C", "note": "(stereo not drawn)", "Potency": "inactive"}, {"smiles": "C[C@]12CCC(=O)C(O)=C1CC[C@@H]1[C@H]3CCC(=O)[C@@]3(C)CC[C@@H]12", "Potency": "inactive"}, {"smiles": "CN1C2CCC1CC(OC(=O)c1cc(Cl)cc(Cl)c1)C2", "note": "(stereo not drawn)", "Potency": "inactive"}, {"smiles": "NC(=O)CN1CC(O)CC1=O", "note": "(stereo not drawn)", "Potency": "inactive"}, {"smiles": "C=CCN1CC[C@]23CCCCC2[C@H]1Cc1ccc(O)cc13", "note": "(stereo partly drawn)", "Potency": "inactive"}, {"smiles": "C1CCC(NC2CCCCC2)CC1", "Potency": "inactive"}]}]}
